The term inhibition denotes the relative decrease from the control value, in per cent.

Out of some 340,000 compounds screened, about 200 (0.059%) were called active. Cut-off read from the data, not from the text of the source: active = inhibition above about 34%; inactive = the rest. What follows is part of a selection rich in actives, with near analogues and random picks from the rest.

Diacylglycerol lipase-beta (Homo sapiens), sequence (Q8NCG7 whole entry, looked up): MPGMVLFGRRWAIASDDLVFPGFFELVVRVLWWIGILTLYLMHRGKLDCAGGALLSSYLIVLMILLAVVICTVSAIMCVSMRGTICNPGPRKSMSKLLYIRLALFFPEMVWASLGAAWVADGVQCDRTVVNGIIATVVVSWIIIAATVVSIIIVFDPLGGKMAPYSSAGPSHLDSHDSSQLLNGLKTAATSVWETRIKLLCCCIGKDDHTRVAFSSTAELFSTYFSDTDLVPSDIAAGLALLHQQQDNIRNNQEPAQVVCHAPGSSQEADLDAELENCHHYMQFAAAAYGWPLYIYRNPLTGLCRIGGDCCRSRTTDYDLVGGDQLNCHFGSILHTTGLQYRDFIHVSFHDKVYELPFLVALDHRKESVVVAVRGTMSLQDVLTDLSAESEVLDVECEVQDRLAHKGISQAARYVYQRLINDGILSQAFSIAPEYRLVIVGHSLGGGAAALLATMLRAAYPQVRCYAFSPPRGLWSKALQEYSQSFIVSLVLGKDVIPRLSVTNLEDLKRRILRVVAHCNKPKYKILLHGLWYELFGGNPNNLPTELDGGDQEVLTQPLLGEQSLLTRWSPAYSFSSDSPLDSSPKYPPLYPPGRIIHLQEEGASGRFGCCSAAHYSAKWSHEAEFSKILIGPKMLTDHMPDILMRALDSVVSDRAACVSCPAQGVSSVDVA

The experiment concerns the target Diacylglycerol lipase-beta (Homo sapiens) (UniProt Q8NCG7). In words: DAGLB lipase inhibitors, primary screen, biochemical, fluorescence, HTS (AID 504411).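 Note: 0% = enzyme with vehicle and 100% = wells lacking enzyme.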 The settings on record: HEK293T DAGLB membrane lysate, EnzChek fluorogenic substrate; at 5.17 µM; hits give high values.
Take `COCc1ccc(C(=O)N2CCc3c([nH]c4ccccc34)C2c2ccccn2)s1` (configuration not stated): the inhibition is 2.71% (inactive). As to `CC(=O)c1nn(-c2cccc(Br)c2)cc1C(=O)c1cccc2ccccc12`, the inhibition was -10.7% (inactive). In the case of `CC(=O)c1nn(-c2cccc(C(F)(F)F)c2)c(=O)[nH]c1=O` it was -0.12% (inactive). In the case of `O=C(O)c1ccccc1-c1ccccc1C(=O)Nc1ccccc1Br` it was 0.09% (inactive); in that of `Cc1cccc2[nH]c(CN(C)C(=O)C3CCC(=O)N(CCc4ccccc4)C3)nc12` (configuration not stated), 1.57% (inactive). In the case of `CCCCCCn1c(=O)n2n(c1=O)C[C@]1(OC(=O)NCc3ccc(OC)c(OC)c3)CN(S(=O)(=O)c3ccc(C)cc3)C[C@]1(O)C2` it was 1.56% (inactive); in that of `C=CCN(C(=O)Cn1ncc2c1-c1cc(C)ccc1OC2)c1ccccc1`, -2.66% (inactive); in that of `O=C(CCNC(=O)c1ccc([N+](=O)[O-])cc1)NC1CCCCC1`, 0.66% (inactive).

As to `COc1ccccc1C(=O)NC(=O)COC(=O)C1CC1`, the inhibition was 3.34% (inactive). On to `CCOc1ccc(Br)cc1S(=O)(=O)Nc1cccc(S(=O)(=O)N(CC)CC)c1`, for which the inhibition is -0.11% (inactive). Then `CCc1cccc(C)c1NS(=O)(=O)c1c(C)nc2sccn2c1=O`, with -0.01% (inactive); and `COc1ccc(-c2cc(C(F)(F)F)nc(S(C)(=O)=O)n2)cc1OC`, with -5.4% (inactive); and `CC(=O)Nc1ccc(C(=O)Nc2cccc(S(=O)(=O)NC3=NCCC3)c2)cc1`, with -2.22% (inactive). As for `CCOC(=O)c1sc(/N=C/Nc2nc(C)c(C(=O)OCC)s2)nc1C`, the inhibition is -0.89% (inactive).

For the compound `COC(=O)c1cccc(N2C(=O)C3C4C=CC(CC4)C3C2=O)c1` (configuration not stated), the inhibition was -2.32% (inactive).

Regarding `Cc1ccc2cccc(O)c2[n+]1[O-]`, the inhibition was 1.39% (inactive). Take `CN(c1ccc(OCC(=O)OCC(=O)Nc2cccc([N+](=O)[O-])c2)cc1)S(=O)(=O)c1ccc(F)cc1`: the inhibition was -2.67% (inactive). In the case of `O=C(Cc1ccc(Cl)cc1)NCc1nc(-c2ccccc2)no1` it was -5.92% (inactive); in that of `COc1ccc(N(CC(=O)N2CCOCC2)S(=O)(=O)c2ccccc2)cc1Cl`, -0.45% (inactive).

For the compound `COCCCNC(=O)[C@H]1N2C(=O)c3ccccc3C2SC1(C)C` (some centres not stated), the inhibition is -1.33% (inactive). Consider `O=C1C(=O)N(CCN2CCOCC2)C(c2ccccn2)/C1=C(/O)c1ccc(Cl)cc1` (configuration not stated), for which the inhibition is 1.82% (inactive). On to `Cc1ccc(-c2nn(C(C)(C)C)c3ncnc(N)c23)cc1`, for which the inhibition was -2.33% (inactive). Then `O=C(c1cccs1)N1CCCC(c2nc(-c3ccc(F)cc3)no2)C1` (configuration not stated), with -7.27% (inactive).

Turning to `CCOC(=O)C1=NN(c2ccc(Cl)cc2)/C(=C/C2=NCCc3cc(OC)c(OC)cc32)S1`, the inhibition was 3.17% (inactive). Then `Cc1ccc(OCCCCN2CCCCC2)c(Br)c1`, with 1.62% (inactive); and `CCOC(=O)c1cnc2ccc(F)cc2c1Nc1ccc2c(c1)OCCO2`, with -13.6% (inactive).

On to `CCOC(=O)C1CCN(C(=O)C2(NC(=O)Nc3cccc(F)c3)CCCCC2)CC1`, for which the inhibition was 1.05% (inactive).

Turning to `Cc1cc(F)ccc1S(=O)(=O)Nc1ncnc2scc(-c3ccc(F)cc3)c12`, the inhibition was 11% (inactive). Then `O=C(O)CCCCCCCCc1cn(CN2C(=O)c3ccccc3C2=O)nn1`, with 1.19% (inactive). In the case of `O=C(NNc1c2ccccc2nc2ccccc12)c1cc2ccccc2cc1O` it was 64% (active); in that of `CC(OC(=O)c1cc2ccccc2o1)C(=O)Nc1ccc(N2CCOCC2)cc1` (configuration not stated), -1.16% (inactive). In the case of `CC(NC(=O)c1ccc(S(=O)(=O)Nc2ccccc2)cc1)c1ccc(S(N)(=O)=O)cc1` (configuration not stated) it was 1.2% (inactive).

In the case of `COc1ccc(C(=O)CN2C(=O)NC3(CCc4ccccc43)C2=O)c(OC)c1` (configuration not stated), the inhibition was -2.52% (inactive). Then `CN(C)c1ccc(NC(=O)CN2C3CCCC2CC(NC(=O)c2ccccc2)C3)cc1` (configuration not stated), with 0.94% (inactive). As to `CCOc1nnc(C)c2c(C)n(-c3cccc(Cl)c3)nc12`, the inhibition is -5.36% (inactive). As to `O=C1CCCN1CCCNC(=S)Nc1ccc(F)c(Cl)c1`, the inhibition is 0.01% (inactive). Then `Cc1ccc(S(=O)(=O)/N=C2\C=C(NS(=O)(=O)c3ccc(C)cc3)C(=O)c3ccccc32)cc1`, with 38.9% (active).

For the compound `CCOC(=O)c1nn(-c2ccccc2F)c2nc(Nc3ccccc3)cc(=O)n12`, the inhibition was 0.18% (inactive). In the case of `C=CCOc1nc2c(c(=O)n(C)c(=O)n2C)n1Cc1ccc(Cl)cc1Cl` it was -0.75% (inactive). Consider `COc1ccc(OC)c(NC(=O)CN(C)CCOc2ccc(Br)cc2)c1`, for which the inhibition is -4.02% (inactive). In the case of `Cc1nn(-c2ncccn2)c2c1C(=O)CC(C)(C)C2Br` (configuration not stated) it was -0.78% (inactive); in that of `COc1ccccc1NS(=O)(=O)c1ccc(C(=O)N2CCN(c3ccccc3O)CC2)cc1`, 3.47% (inactive); in that of `C=CCC(NCCCO)c1cccc(OC)c1OC` (configuration not stated), -0.64% (inactive). In the case of `COc1ccc(C(=O)Cn2nnc(-c3ccc(N4CCOCC4)cc3)n2)cc1OC` it was 0.4% (inactive); in that of `COc1ccc(CNC(=O)c2ccc3oc(C(C)C)nc3c2)cc1`, -2.02% (inactive); in that of `COc1ccc(OC)c(NC(=O)c2cccc(S(=O)(=O)N3CCN(C(C)=O)CC3)c2)c1`, -0.51% (inactive).

As for `COc1ccc(Br)cc1/C=N/Nc1ccc(S(=O)(=O)Nc2ccccc2C(=O)O)cc1[N+](=O)[O-]`, the inhibition was 35.8% (active). Regarding `O=c1oc(-c2ccccc2NS(=O)(=O)c2ccc(Cl)cc2)nc2ccccc12`, the inhibition was 6.09% (inactive). As to `C[C@H](CO)N1C[C@H](C)[C@@H](CN(C)C(=O)NC2CCCCC2)Oc2ccc(NC(=O)c3ccncc3)cc2C1=O`, the inhibition is -0.14% (inactive). In the case of `O=C1COc2ccc(C(=O)COC(=O)c3ccccc3Cl)cc2N1` it was -2.51% (inactive); in that of `O=C1C=C(NCCNc2c(F)c(F)c(CO)c(F)c2F)CCC1`, 0.21% (inactive). In the case of `COCCNC(=O)CCCN1C(=O)c2ccccc2Sc2ncccc21` it was 0.34% (inactive). In the case of `Cc1ccc(OC(=O)c2c(C)nn(-c3ccccc3)c2C)cc1` it was -9.87% (inactive).

On to `COc1ccccc1C1CCN(C(=S)Nc2ccc(Br)cc2)CC1`, for which the inhibition was 23.2% (inactive). In the case of `CCN(CC(=O)NCCCN1CCOCC1)S(=O)(=O)c1cc(Cl)ccc1Cl` it was 3.54% (inactive); in that of `COc1cc(CCC(=O)N2CCN(c3ccccc3Cl)CC2)cc(OC)c1OC`, -2.89% (inactive); in that of `CCC(=O)Nc1ccc(S(=O)(=O)NCC2CCCO2)cc1` (configuration not stated), 0.13% (inactive).

The record behind these values is PubChem BioAssay AID504411 (The Scripps Research Institute Molecular Screening Center, 2011).
